Reference: the supplement of paper PMC4380459

Tested on: tubulin (bovine brain)
Assay: tubulin polymerization end-point dOD, fold change relative to DMSO vehicle; higher = more polymerization (stabilization)
Settings: 50 µM; 60 min; 37 °C
Outline: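 Plates were warmed to 37°C in a Tecan reader and read at 340 nm every minute for 1 hour. Beforehand, bovine brain tubulin (4 mg/ml in G-PEM buffer containing PIPES pH 6.9, MgCl2, EGTA and GTP) from the Cytoskeleton HTS-Tubulin polymerization kit was assembled on ice with compound at a final 50 μM in 0.5% DMSO in 384-well plates. Each value is the end-point change in optical density, expressed as percent fold change relative to DMSO vehicle, with runs scaled using the means and standard deviations of DMSO and reference-control wells.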

Row | Compound | tubulin polymerization end-point dOD [%]
1 | COc1ccccc1-n1c(SCC(=O)Nc2nc(C)cs2)nnc1-c1cccnc1 | -51
2 | COc1cccc(/C=C(/Cl)c2nc3cc(OC)c(OC)cc3c(=O)[nH]2)c1 | 42.1
3 | Cc1cc2c(cc(C(=O)OCC(=O)NCc3ccco3)n2C)s1 | 39.4
4 | COc1ccc(C2(C(=O)NC(C)c3nc(-c4ccncc4)n[nH]3)CC2)cc1 (stereo not given) | -41.3
5 | COc1ccc(/C=N/NC(=O)c2cccc(F)c2)cc1Br | -16.1
6 | COc1ccc(-n2nnnc2SCc2cc3c(cc2Br)OCO3)cc1 | -14.8
7 | CC(=O)c1c(C)[nH]c(C(=O)Nc2ccc(N3CCCC3)cc2)c1C | 27.6
8 | Cc1cc2cc3c(cc2nc1SCC(=O)NC1CCCC1)OCCO3 | 10.3
9 | Cc1ccc2cc(CN(CC3CCCO3)C(=S)Nc3ccccc3)c(=O)[nH]c2c1 (stereo not given) | 0.1
10 | Cc1cccc2cc(C#N)c(SCC(=O)c3ccc(F)cc3)nc12 | -11.1
11 | COc1ccc2cc(CN(Cc3ccco3)C(=O)c3cccs3)c(=O)[nH]c2c1 | 91.2
12 | O=C(Nc1ccc(N2CCCC2)cc1)C1COc2ccc(Cl)cc2C1 (stereo not given) | 19.2
13 | Cc1ccc(/C=N/NC(=O)c2ccc3c(c2)OCO3)cc1 | -38.5
14 | COc1cccc2sc(NC(=O)C3CN(C(C)=O)c4ccccc4O3)nc12 (stereo not given) | -38.1
15 | COc1ccccc1-n1c(SCC(=O)Nc2nccs2)nnc1-c1cccnc1 | 5.05
16 | Cc1ccc2nc(NC(=O)c3cc(Br)c[nH]3)sc2c1 | -51.9
17 | COc1ccccc1Nc1nc(-c2ccc(S(C)(=O)=O)cc2)cs1 | 104
18 | O=C1CCCN1c1ccc(S(=O)(=O)Oc2ccc(Cl)cc2)cc1 | -18.4
19 | CC(C)n1ncc2cc(C(=O)Nc3cccc4c3CCCC4)cnc21 | -23.5
20 | COc1ccc(Br)cc1-c1nc(CN2C(=O)NC(C)(c3ccccc3)C2=O)cs1 (stereo not given) | 88.8
21 | COc1ccc(OC)c(NC(=O)CSc2nc3cc4c(cc3cc2C)CCC4)c1 | 20.5
22 | O=c1[nH]c(/C=C/c2ccccc2)nc2sc3c(c12)CCCCC3 | 16.8
23 | Cc1ccc(NC(=O)c2cc(F)c(Cl)cc2Cl)nc1 | -57.6
24 | N#Cc1ccsc1NC(=O)C1COc2ccccc2C1 (stereo not given) | -10.4
25 | CCOc1ccc2nc(SCC(=O)Nc3ccccc3CC)c(C#N)cc2c1 | -22.2
26 | Oc1ccccc1-c1nc2cnccn2c1NCc1ccc2c(c1)OCO2 | -6.54
27 | Cc1ccc2cc(C#N)c(SCC(=O)c3ccc(F)cc3)nc2c1C | 20
28 | CCc1cc2cc(OC)ccc2nc1SCC(=O)Nc1ccccc1Cl | -96.6
29 | CCc1ccccc1NC(=O)CSc1nc2cc3c(cc2cc1C#N)OCO3 | 56.6
30 | C/C(=N\Nc1cc(-c2ccccc2)nc(C)n1)c1ccc(C)cc1 | -7.02
